Measured values as given in PubChem BioAssay (Tox21).
Several values for one entry are separate records, joined by “and”; a condition that tells them apart may be missing. Equal entries are not always repeated. Results filed as inconclusive are left out. Entries that show only a call come without a potency. Some compounds were tested as several samples or in several runs, with calls that do not always agree. Activity calls are given as the source filed them. Unless noted, calls come from the whole dose curve; as a rule, active = well fitted curve in the direction sought with a large enough effect in the repeat runs; inconclusive = weak or mixed curves; inactive = no such curve, though single readings can be large; an effect the other way counts as inactive or inconclusive. Starred links: 1 amine or outer side, 2 acyl side, 3 side chain; linkers in the order of their positions; H or OH if unused. Positions of bridges follow the written chain, without caps; N, C: chain ends. Non-standard residues stand in square brackets, D forms with d. Residues, ends and D or L forms follow the SMILES beside them. Chains are numbered I, II in the order given. Actinocin(9to1) = Cc1c2oc3c(C)ccc(C(=O)[*:1])c3nc-2c(C(=O)[*:2])c(N)c1=O; NMeV = CN[C@H](C(=O)O)C(C)C; Sar = CNCC(=O)O

Key:
[1] = qHTS assay to identify small molecule antagonists of the glucocorticoid receptor (GR) signaling pathway - cell viability counter screen (AID 720693); note: nearly all actives have a fitted effect of over 55% in size; note: potency is the fitted concentration of half-maximal effect
[2] = qHTS assay for identifying genotoxic compounds that show differential cytotoxicity against isogenic chicken DT40 cell lines with known DNA damage response pathways - wild type cell line (AID 743012); note: nearly all actives have a fitted effect of over 60% in size; note: potency is the fitted concentration of half-maximal effect
In short: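 Viability of DNA repair-proficient chicken DT40 cells was assessed by CellTiter-Glo luminescence following 40 h compound exposure at 37 C/5% CO2.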

[3] = qHTS assay for identifying genotoxic compounds that show differential cytotoxicity against isogenic chicken DT40 cell lines with known DNA damage response pathways - Rev3 mutant cell line (AID 743014); note: nearly all actives have a fitted effect of over 55% in size; note: potency is the fitted concentration of half-maximal effect
[4] = qHTS assay for identifying genotoxic compounds that show differential cytotoxicity against isogenic chicken DT40 cell lines with known DNA damage response pathways - Rad54/Ku70 mutant cell line (AID 743015); note: nearly all actives have a fitted effect of over 60% in size; note: potency is the fitted concentration of half-maximal effect
[5] = qHTS assay to identify small molecule antagonists of the androgen receptor (AR) signaling pathway - cell viability counter screen (AID 743033; note: nearly all actives have a fitted effect of over 45% in size; note: potency is the fitted concentration of half-maximal effect)
[6] = target: Androgen receptor (Homo sapiens) (UniProt P10275); test: qHTS assay to identify small molecule agonists of the androgen receptor (AR) signaling pathway using the MDA cell line (AID 743040; note: nearly all actives have a fitted effect of over 20% in size)
Chain of Androgen receptor (Homo sapiens) (P10275 whole entry, looked up): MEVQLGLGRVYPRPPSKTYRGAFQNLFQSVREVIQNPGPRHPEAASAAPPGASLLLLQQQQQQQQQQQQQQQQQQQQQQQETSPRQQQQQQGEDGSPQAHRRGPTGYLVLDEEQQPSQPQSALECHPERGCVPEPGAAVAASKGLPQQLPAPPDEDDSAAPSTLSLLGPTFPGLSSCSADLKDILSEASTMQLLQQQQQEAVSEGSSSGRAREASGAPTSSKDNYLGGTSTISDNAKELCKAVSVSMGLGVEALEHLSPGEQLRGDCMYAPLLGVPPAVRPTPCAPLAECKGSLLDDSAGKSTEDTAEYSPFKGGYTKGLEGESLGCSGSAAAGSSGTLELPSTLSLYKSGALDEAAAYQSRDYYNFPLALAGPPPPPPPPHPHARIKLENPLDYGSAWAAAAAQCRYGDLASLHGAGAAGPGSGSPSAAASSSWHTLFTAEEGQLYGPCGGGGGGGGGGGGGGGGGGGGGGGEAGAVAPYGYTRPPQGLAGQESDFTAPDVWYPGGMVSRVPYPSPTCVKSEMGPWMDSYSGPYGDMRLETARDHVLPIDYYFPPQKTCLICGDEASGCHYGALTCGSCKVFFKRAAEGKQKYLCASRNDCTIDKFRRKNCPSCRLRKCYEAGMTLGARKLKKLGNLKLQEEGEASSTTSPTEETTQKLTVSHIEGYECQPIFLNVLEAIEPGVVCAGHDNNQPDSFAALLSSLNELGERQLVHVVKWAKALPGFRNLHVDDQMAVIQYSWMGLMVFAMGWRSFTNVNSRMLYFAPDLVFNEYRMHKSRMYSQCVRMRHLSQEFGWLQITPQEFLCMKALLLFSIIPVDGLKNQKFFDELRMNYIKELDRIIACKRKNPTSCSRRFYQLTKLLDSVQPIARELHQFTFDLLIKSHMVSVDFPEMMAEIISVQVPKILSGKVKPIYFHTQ
In short: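 Stable MMTV-luciferase reporter in MDA-kb2 cells; note the promoter carries GR as well as AR response elements. 16 h compound treatment, 37C, 0% CO2; ONE-Glo luminescence endpoint.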

[7] = qHTS assay to identify small molecule antagonists of the androgen receptor (AR) signaling pathway using the MDA cell line - cell viability counter screen (AID 743041; note: nearly all actives have a fitted effect of over 45% in size; note: potency is the fitted concentration of half-maximal effect)
In short: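 Using the breast carcinoma line MDA-kb2 AR-luc, test chemicals were co-incubated with R1881 for 16 h; CellTiter-Fluor reagent, added at 15.5 h, provided a fluorescence measure of live cells.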

[8] = target: Androgen receptor (Homo sapiens) (UniProt P10275); test: qHTS assay to identify small molecule antagonists of the androgen receptor (AR) signaling pathway using the MDA cell line (AID 743042; note: nearly all actives have a fitted effect of over 55% in size; note: potency is the fitted concentration of half-maximal effect)
In short: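 Antagonist mode: compounds plus R1881 agonist added to MDA-kb2 AR-luc cells, incubated 16 h at 37C. Luciferase reporter luminescence quantified, with multiplexed CellTiter-Fluor readout for cell viability.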

[9] = target: Androgen receptor (Homo sapiens) (UniProt P10275); test: qHTS assay to identify small molecule antagonists of the androgen receptor (AR) signaling pathway (AID 743035; active = well fitted inhibition curve with a large enough effect in the signal ratio in the repeat runs, not every such curve was filed as active; the % refers to the signal ratio; note: potency is the fitted concentration of half-maximal effect)
In short: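 Reporter HEK293 cells were exposed to compounds and R1881 overnight (16 h, 37C); beta-lactamase activity was then quantified by FRET fluorescence.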

[10] = target: Androgen receptor (Homo sapiens) (UniProt P10275); test: qHTS assay to identify small molecule agonists of the androgen receptor (AR) signaling pathway (AID 743036; active = well fitted activation curve with a large enough effect in the signal ratio in the repeat runs, with a control signal flat, not every such curve was filed as active; the % refers to the signal ratio; note: potency is the fitted concentration of half-maximal effect)
In short: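 Activation was read as beta-lactamase FRET signal from LiveBLAzer B/G substrate, added for 2 h at room temperature. Before that, GeneBLAzer AR-UAS-bla GripTite (HEK293) cells had 16 h compound exposure at 37C.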

Structure (SMILES)	Potency [1]	Potency [2]	Potency [3]	Potency [4]	Potency [5]	outcome [6]	Potency [7]	Potency [8]	Potency [9]	Potency [10]
CC1=C(C=O)C(C)(C)CC=C1	inactive	inactive	inactive	inactive	inactive					
CCCCCCCCCCCCCC[P+](CCCC)(CCCC)CCCC	9.72 µM (active) and 4.9 µM (active)	192 nM (active) and 86.3 nM (active)	85.8 nM (active) and 61.1 nM (active)	76.5 nM (active) and 54.5 nM (active)	866 nM (active) and 977 nM (active)	inactive	21.6 µM (active) and 6.11 µM (active)	2.16 µM (active) and 1.54 µM (active)		
CC(N)=O	inactive	inactive	inactive	inactive	inactive					
CCCCCCCCCCCC[N+](C)(C)C	24.5 µM (active) and 17.4 µM (active) and 38.9 µM (active)	861 nM (active) and 243 nM (active) and 217 nM (active)	432 nM (active) and 137 nM (active) and 217 nM (active)	543 nM (active) and 217 nM (active)	48.9 µM (active) and 49 µM (active) and 38.9 µM (active)					
CC1COC(=O)O1 (stereo unspecified)	inactive	inactive	inactive	inactive	inactive	inactive	inactive	inactive	inactive	inactive
CCc1ccc(C(c2ccc(CC)cc2)C(Cl)Cl)cc1	inactive	inactive	inactive	inactive	inactive	inactive		inactive		inactive
CC[C@H]1CN2CCc3cc(OC)c(OC)cc3[C@@H]2C[C@@H]1C[C@H]1NCCc2cc(OC)c(OC)cc21	4.92 µM (active)	18.8 nM (active) and 24.4 nM (active)	23.7 nM (active) and 19.4 nM (active)	23.7 nM (active) and 21.8 nM (active)						
CCn1c2ccccc2c2cc(N)ccc21	inactive	61.1 µM (active)	21.7 µM (active)	54.5 µM (active)	inactive					
NC(N)=Nc1nc(CSCC/C(N)=N/S(N)(=O)=O)cs1	inactive	inactive	inactive	inactive	inactive					
O=C(Oc1ccccc1)c1ccccc1O	inactive	inactive	inactive	inactive and 61.1 µM (active)	inactive					
c1cc(C(c2ccc(OCC3CO3)cc2)C(c2ccc(OCC3CO3)cc2)c2ccc(OCC3CO3)cc2)ccc1OCC1CO1 (stereo unspecified)	inactive	20.1 µM (active) and 3.43 µM (active)	357 nM (active) and 385 nM (active)	6.34 µM (active) and 3.06 µM (active)	inactive					
COc1ccc(CCN(C)CCCC(C#N)(c2ccc(OC)c(OC)c2)C(C)C)cc1OC (stereo unspecified)	inactive	13.3 µM (active) and 54.4 µM (active)	23.7 µM (active) and 27.3 µM (active)							
O	inactive	inactive and 13.9 µM (active)	inactive and 9.81 µM (active)	inactive	inactive					
OCC(CO)N[C@H]1C[C@](O)(CO)[C@@H](O)[C@H](O)[C@H]1O	inactive	inactive	inactive	inactive	inactive	inactive	inactive	inactive	inactive	inactive
Nc1cc(Cl)c(-c2cc(Cl)c(N)cc2Cl)cc1Cl	54.9 µM (active) and 49 µM (active)	5.44 µM (active) and 4.86 µM (active)	2.43 µM (active) and 5.45 µM (active)	2.73 µM (active) and 4.33 µM (active)	43.6 µM (active) and 49 µM (active)	inactive	61.1 µM (active)	54.4 µM (active) and 68.6 µM (active)	21.9 µM (active) and 17.4 µM (active)	
CCN(CC)c1ccc2c(C)cc(=O)oc2c1	inactive	30.9 µM (active) and inactive	69.1 µM (active)	61.6 µM (active)	inactive					
CCCCCCCCCCCCc1ccccc1O	21.6 µM (active) and 21.9 µM (active)	12 µM (active) and 30.6 µM (active)	7.59 µM (active) and 24.3 µM (active)	12 µM (active) and 27.3 µM (active)	24.2 µM (active) and 38.9 µM (active)	inactive	inactive	54.5 µM (active)	21.6 µM (active)	
CC(C)CCCCCCc1ccc(O)cc1	25 µM (active)	21.1 µM (active) and 62.2 µM (active) and 27.3 µM (active)	11.9 µM (active) and 17.5 µM (active) and 30.6 µM (active)	21.1 µM (active) and 62.2 µM (active) and 27.3 µM (active)	inactive					
O=Nc1ccc(Nc2ccccc2)cc1	inactive	3.88 µM (active) and 3.06 µM (active)	1.23 µM (active) and 1.72 µM (active)	3.08 µM (active) and 2.17 µM (active)	17.5 µM (active) and 30.9 µM (active)	inactive	61.4 µM (active)	54.8 µM (active)		
CCCCCCC(O)CCCCCCCCCCC(=O)O (stereo unspecified)	inactive	inactive	inactive	inactive and 48.6 µM (active)	inactive					
C=C(C)C(=O)O	inactive	inactive	inactive	inactive	inactive					

Structure (SMILES)	Potency [1]	Potency [2]	Potency [3]	Potency [4]	Potency [5]	outcome [6]	Potency [7]	Potency [8]	Potency [9]	Potency [10]
O=C1OC2(c3ccc(O)cc3Oc3cc(O)ccc32)c2ccccc21	inactive	inactive	inactive	inactive	inactive					
CCC(C)(Oc1ccc(C2(c3ccc(OC(C)(CC)C(=O)O)cc3)CCCCC2)cc1)C(=O)O (stereo unspecified)	inactive	inactive	inactive	inactive	inactive	inactive	inactive	inactive	inactive	inactive
CCN(CC)C(=S)SSC(=S)N(CC)CC	inactive	106 nM (active) and 96.9 nM (active) and 19.8 nM (active)	119 nM (active) and 96.9 nM (active) and 38.4 nM (active)	106 nM (active) and 96.9 nM (active) and 68.6 nM (active)	425 nM (active) and 138 nM (active) and 100 nM (active)	inactive		266 nM (active) and 217 nM (active) and 140 nM (active)	0.123 µM (active)	inactive
CCOc1ccccc1C(N)=O	inactive	inactive	inactive	inactive	inactive	inactive		inactive	inactive	inactive
C=C(C)C1CC=C(C)C(OC(C)=O)C1 (stereo unspecified)	inactive	inactive	inactive	inactive	inactive					
O=C(O)CP(=O)(O)O	inactive	inactive	inactive	inactive	inactive					
O=Cc1ccc(Cl)cc1	inactive	inactive	inactive	inactive	inactive		inactive	inactive	inactive	19.4 µM (active)
CC(C)(O)CCC(C)(C)O	inactive	inactive	inactive	inactive	inactive	inactive	inactive	inactive		
COC(=O)c1cccc(C(=O)OC)c1	inactive	inactive	inactive	inactive	inactive	inactive		inactive	inactive	inactive
CC(C)(C)NC(=O)[C@@H]1CN(Cc2cccnc2)CCN1C[C@@H](O)C[C@@H](Cc1ccccc1)C(=O)N[C@H]1c2ccccc2C[C@H]1O	inactive	23.7 µM (active) and inactive	23.7 µM (active) and inactive	18.8 µM (active)	inactive					
CC(=O)Nc1ccc(C(=O)CCl)cc1	inactive	inactive and 1.72 µM (active)	1.93 µM (active)	1.72 µM (active)	inactive	inactive		inactive		inactive
Cc1c2oc3c(C)ccc(C(=O)N[C@@H]4C(=O)N[C@H](C(C)C)C(=O)N5CCC[C@H]5C(=O)N(C)CC(=O)N(C)[C@@H](C(C)C)C(=O)O[C@@H]4C)c3nc-2c(C(=O)N[C@@H]2C(=O)N[C@H](C(C)C)C(=O)N3CCC[C@H]3C(=O)N(C)CC(=O)N(C)[C@@H](C(C)C)C(=O)O[C@@H]2C)c(N)c1=O (I: T[dV]P[Sar][NMeV] / II: T[dV]P[Sar][NMeV]; ester I:1-I:C, II:1-II:C; linker I:N-II:N via Actinocin(9to1))	239 nM (active) and 9.5 nM (active)	6.7 nM (active) and 1.1 nM (active)	7.5 nM (active) and 0.7 nM (active)	0.0024 µM (active)	inactive	inactive		15 nM (active) and 4.2 nM (active)	23.9 nM (active) and 1 nM (active)	inactive
Cc1cc(OCCOCC[N+](C)(C)Cc2ccccc2)ccc1C(C)(C)CC(C)(C)C	21.3 µM (active) and 17.3 µM (active)	841 nM (active) and 1.21 µM (active)	1.19 µM (active) and 682 nM (active)	1.06 µM (active) and 765 nM (active)	16.9 µM (active) and 15.4 µM (active)	inactive	24.2 µM (active)	18.8 µM (active) and 12.1 µM (active)		
Cc1cc(Cc2cc(C)cc(C(C)(C)C)c2O)c(O)c(C(C)(C)C)c1	12.4 µM (active) and 13.8 µM (active)	15.4 µM (active) and 17.2 µM (active)	13.8 µM (active) and 19.3 µM (active)	9.74 µM (active) and 15.4 µM (active)	22 µM (active)					
C=CS(=O)(=O)O	inactive	inactive	inactive	inactive	inactive					
CC(=O)CC(=O)Nc1ccc2[nH]c(=O)[nH]c2c1	inactive	inactive	inactive	inactive	inactive		inactive			
O=C1Nc2ccccc2C1(c1ccc(O)cc1)c1ccc(O)cc1	inactive	68.6 µM (active)	61.1 µM (active)		inactive					
CCCCN(CCO)CCCC	inactive	inactive	inactive	inactive	inactive		inactive			
CCC(=O)/C=C/C1C(C)=CCCC1(C)C (stereo unspecified)	inactive	inactive	inactive	inactive and 61.1 µM (active)	inactive		inactive			
Cc1ccnc2c1NC(=O)c1cccnc1N2C1CC1	inactive	inactive	inactive	inactive	inactive		inactive			
